Here are results for 19 compounds from PubChem BioAssay.

A short description of assay [1]: antimalarial activity against Dd2 strain (AID 2302;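 active means growth inhibition above 50% at the single 2 µM test dose, taken to imply half-maximal potency below 2 µM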;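 further: 0% = DMSO untreated growth and 100% = chloroquine plus artemisinin killed control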). The note with it: P. falciparum Dd2 in RBCs, LDH growth readout, 72 h; at 2 µM; stronger effect = higher value.
The nature of assay [2]: HepG2 cytotoxicity, primary screen, cytotoxicity control for P. falciparum antimalarial project, cell-based, ATP luminescence (AID 2303;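 active means inhibition above 50%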;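 further: 0% = DMSO wells and 100% = digitonin-killed cells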). The conditions noted are these: HepG2 viability, 24-48 h, at 10 µM, stronger effect = higher value.
The target in assay [3] is L-lactate dehydrogenase (Plasmodium falciparum (isolate CDC / Honduras)) (UniProt Q27743). Nature of the assay: PfLDH activity inhibition – cell lysate, 3D7 strain, counter-screen for P. falciparum growth inhibition project (AID 2304).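 Further: 0% = vehicle and 100% = reference inhibitor.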 The conditions noted are these: P. falciparum 3D7 crude extract, LDH APAD/NBT absorbance; at 2 µM; stronger effect = higher value. (A counterscreen serves to expose hits that act by an unwanted route or on another target.)

The nature of assay [4]: inhibition of 3D7 malaria parasite growth – strain 3D7 (AID 2306).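 Further: 0% = DMSO wells and 100% = chloroquine plus artemisinin control wells.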 The note with it: P. falciparum 3D7 erythrocytic growth, LDH absorbance, 72 h; at 2 µM; stronger effect = higher value.
The target of assay [5] is Calcium-dependent protein kinase 1 (Plasmodium falciparum (isolate 3D7)) (UniProt P62344). In words: PfCDPK1 kinase inhibitors, biochemical, TCAMS library (AID 1159585; cut-off not given, nearly all actives have IC50 up to about 0.98 µM;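 further: inhibitors leave more ATP so luminescence rises with inhibition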). The conditions noted are these: recombinant PfCDPK1, Kinase-Glo ATP depletion luminescence. (In Kinase-Glo more light means more ATP remaining.)
For assay [6], the target named is Plasmodium falciparum protein kinase 6 (PK6, PF3D7_1337100) (UniProt Q8IDW1). Nature of the assay: PfPK6 kinase inhibitors, biochemical, TCAMS library (AID 1159586). The conditions noted are these: recombinant PfPK6, Kinase-Glo ATP depletion luminescence.
The target of assay [7] is Protein kinase 7 (PK7), Plasmodium falciparum 3D7 (PF3D7_0213400) (UniProt Q7YTF7). Nature of the assay: inhibition of Plasmodium PK7 catalytic activity – biochemical, TCAMS antimalarial set, Kinase-Glo luminescence (AID 1159587). The conditions noted are these: recombinant PfPK7, Kinase-Glo ATP depletion luminescence.
In assay [8] the target is Calcium-dependent protein kinase 4 (Plasmodium falciparum (isolate 3D7)) (UniProt Q8IBS5). In words: PfCDPK4 kinase inhibitors, biochemical, TCAMS library (AID 1159588; cut-off not given, nearly all actives have IC50 up to about 0.91 µM). The conditions noted are these: recombinant PfCDPK4, Kinase-Glo ATP depletion luminescence.

Where “and” joins values, the source holds several entries; their conditions need not be identical. Equal entries are not always repeated. For some assays here: Entries with a potency or affinity are not part of this list. More than one record can exist for a structure, and the calls need not agree. Calls of active or inactive are those of the source. Unless noted, how the calls were made is not given here.

L-lactate dehydrogenase (Plasmodium falciparum (isolate CDC / Honduras)), sequence (Q27743 whole entry, looked up): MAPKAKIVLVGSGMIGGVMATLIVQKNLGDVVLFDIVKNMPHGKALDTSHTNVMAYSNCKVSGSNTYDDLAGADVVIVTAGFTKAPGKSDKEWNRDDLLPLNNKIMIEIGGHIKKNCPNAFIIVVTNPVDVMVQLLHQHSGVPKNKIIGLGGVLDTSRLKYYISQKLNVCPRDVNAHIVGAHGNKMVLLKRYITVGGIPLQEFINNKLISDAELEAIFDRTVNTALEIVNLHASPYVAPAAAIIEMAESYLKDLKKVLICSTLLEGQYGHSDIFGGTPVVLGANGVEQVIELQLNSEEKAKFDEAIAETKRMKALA
Plasmodium falciparum protein kinase 6 (PK6, PF3D7_1337100), sequence (Q8IDW1 1-305): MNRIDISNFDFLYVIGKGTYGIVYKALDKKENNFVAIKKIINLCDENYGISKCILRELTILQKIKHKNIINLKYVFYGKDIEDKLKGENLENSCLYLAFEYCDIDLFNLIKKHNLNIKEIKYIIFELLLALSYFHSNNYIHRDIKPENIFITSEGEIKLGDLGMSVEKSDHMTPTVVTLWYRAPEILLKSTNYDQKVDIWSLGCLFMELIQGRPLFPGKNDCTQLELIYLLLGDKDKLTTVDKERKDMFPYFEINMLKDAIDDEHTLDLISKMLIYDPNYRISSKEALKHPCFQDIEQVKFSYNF
Protein kinase 7 (PK7), Plasmodium falciparum 3D7 (PF3D7_0213400), sequence (Q7YTF7 1-343): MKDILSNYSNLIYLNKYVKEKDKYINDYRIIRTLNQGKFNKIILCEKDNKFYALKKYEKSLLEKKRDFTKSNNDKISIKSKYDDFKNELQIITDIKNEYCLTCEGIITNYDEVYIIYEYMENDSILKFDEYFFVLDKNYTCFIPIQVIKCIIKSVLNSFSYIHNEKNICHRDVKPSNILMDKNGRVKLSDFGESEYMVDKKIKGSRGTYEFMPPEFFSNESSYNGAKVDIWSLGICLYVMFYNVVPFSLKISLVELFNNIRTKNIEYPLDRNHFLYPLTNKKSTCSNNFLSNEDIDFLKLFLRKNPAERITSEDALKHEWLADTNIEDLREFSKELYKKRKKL
Calcium-dependent protein kinase 1 (Plasmodium falciparum (isolate 3D7)), sequence (P62344 whole entry, looked up): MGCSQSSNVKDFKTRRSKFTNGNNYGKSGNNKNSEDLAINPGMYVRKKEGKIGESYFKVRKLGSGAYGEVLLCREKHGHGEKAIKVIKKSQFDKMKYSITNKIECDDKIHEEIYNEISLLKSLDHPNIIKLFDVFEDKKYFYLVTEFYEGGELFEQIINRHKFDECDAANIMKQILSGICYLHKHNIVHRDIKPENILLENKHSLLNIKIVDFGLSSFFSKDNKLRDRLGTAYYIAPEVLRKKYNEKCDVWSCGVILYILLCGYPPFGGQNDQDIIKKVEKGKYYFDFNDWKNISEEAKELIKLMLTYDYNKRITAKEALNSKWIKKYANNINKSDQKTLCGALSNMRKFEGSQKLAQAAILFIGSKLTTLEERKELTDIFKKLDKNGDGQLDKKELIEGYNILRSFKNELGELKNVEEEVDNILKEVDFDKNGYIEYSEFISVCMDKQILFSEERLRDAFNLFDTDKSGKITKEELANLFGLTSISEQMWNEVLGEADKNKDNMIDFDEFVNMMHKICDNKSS
Calcium-dependent protein kinase 4 (Plasmodium falciparum (isolate 3D7)), sequence (Q8IBS5 whole entry, looked up): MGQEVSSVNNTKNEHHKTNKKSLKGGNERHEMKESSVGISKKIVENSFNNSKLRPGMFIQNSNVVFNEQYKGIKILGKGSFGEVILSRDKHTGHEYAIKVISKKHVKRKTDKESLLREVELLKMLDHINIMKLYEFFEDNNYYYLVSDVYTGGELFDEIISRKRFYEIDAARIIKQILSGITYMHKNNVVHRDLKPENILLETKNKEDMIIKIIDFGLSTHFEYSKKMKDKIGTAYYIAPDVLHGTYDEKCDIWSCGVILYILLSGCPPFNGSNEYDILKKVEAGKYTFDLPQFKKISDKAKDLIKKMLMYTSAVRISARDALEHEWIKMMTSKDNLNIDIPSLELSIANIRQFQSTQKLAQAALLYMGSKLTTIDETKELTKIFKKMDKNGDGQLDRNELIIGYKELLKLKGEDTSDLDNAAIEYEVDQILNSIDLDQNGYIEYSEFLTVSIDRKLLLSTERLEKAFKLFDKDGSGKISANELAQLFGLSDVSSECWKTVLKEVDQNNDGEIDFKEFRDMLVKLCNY

Broadly, the inhibition is the relative decrease from the control value, in per cent. `CC(Cc1ccc(-c2nc3ccccc3[nH]2)cc1)NCC(O)c1cccc(C(F)(F)F)c1` (configuration not stated): the growth inhibition in assay [1] was 90% (active); in assay [4] it was 97% (active). For the same compound, the results for the inhibition in assay [2] and in assay [3] were 33% (inactive) and 4% (inactive), respectively. The result in assay [5], in assay [6], in assay [7] and in assay [8] was inactive.

Take `Cc1cc(N(C)C2CCN(C)CC2)nc(Nc2ccc(Br)cc2)n1`: the growth inhibition is 92% (active) in assay [1] and 100% (active) in assay [4]. The inhibition was -5% (inactive) in assay [2] and 2% (inactive) in assay [3]. For the same compound, the outcome in assay [5], in assay [6], in assay [7] and in assay [8] was inactive.

As to `Cc1ccc(C(=O)Nc2ccnc(N(C)C3CCN(Cc4cccc(O)c4)CC3)c2)cn1`, the growth inhibition was 1% (inactive) in assay [1] and 90% (active) in assay [4]. For the same compound, the inhibition in assay [2] is 0% (inactive); in assay [3] it was 4% (inactive). The result in assay [5], in assay [6], in assay [7] and in assay [8] was inactive.

Consider `CCCC(=O)c1c(O)c2ccccc2oc1=O`, for which the figures for the growth inhibition in assay [1] and in assay [4] were 1% (inactive) and 93% (active), respectively. For the same compound, the results for the inhibition in assay [2] and in assay [3] were 11% (inactive) and -5% (inactive), respectively. In addition, the outcome in assay [5], in assay [6], in assay [7] and in assay [8] was inactive.

With `CCOC(C(=O)OCCN(C(C)C)C(C)C)(c1ccccc1)c1ccccc1`, the growth inhibition was 4% (inactive) in assay [1] and 97% (active) in assay [4]. Also, the results for the inhibition in assay [2] and in assay [3] were 4% (inactive) and -2% (inactive), respectively. Also, the outcome in assay [5], in assay [6], in assay [7] and in assay [8] was inactive.

For `CC[C@H]1CN2CC[C@@H]1C[C@H]2[C@H](O)c1cc(N2CCC(O)(c3ccc(Cl)cc3)CC2)nc2ccc(OC)cc12`, the growth inhibition in assay [1] was 98% (active); in assay [4], 101% (active). Further, the results for the inhibition in assay [2] and in assay [3] were 21% (inactive) and -8% (inactive), respectively. The result in assay [5], in assay [6], in assay [7] and in assay [8] was inactive.

Take `CN(c1cc(NC(=O)c2ccccc2)ccn1)C1CCN(Cc2cccc(F)c2)CC1`: the growth inhibition in assay [1] was 94% (active); in assay [4] it was 92% (active). Also, the inhibition was -6% (inactive) in assay [2] and -3% (inactive) in assay [3]. The result in assay [5], in assay [6], in assay [7] and in assay [8] was inactive.

`c1ccc2c(NCCCCCCNc3c4ccccc4nc4ccccc34)c3ccccc3nc2c1`: the results for the growth inhibition in assay [1] and in assay [4] were 80% (active) and 99% (active), respectively. In addition, the values for the inhibition in assay [2] and in assay [3] were 60% (active) and 3% (inactive), respectively. Also, the result in assay [5], in assay [6], in assay [7] and in assay [8] was inactive.

As to `O=C(/C=C/c1cccc2ccccc12)NC1CCC(CN2CCC(c3c[nH]c4ccccc34)CC2)CC1` (configuration not stated), the growth inhibition is 66% (active) and 72% (active) in assay [1]; 101% (active) and 100% (active) in assay [4]. Besides, the inhibition in assay [2] was 45% (inactive) and 53% (active); in assay [3] it was 5% (inactive) and -3% (inactive). Also, the result in assay [5], in assay [6], in assay [7] and in assay [8] was inactive.

For `CC(Cc1ccc(OCCCCOc2ccccc2)cc1)NCCC1CCCN1C` (configuration not stated), the growth inhibition in assay [1] was 98% (active); in assay [4], 99% (active). The results for the inhibition in assay [2] and in assay [3] were 100% (active) and 3% (inactive), respectively. For the same compound, the outcome in assay [5], in assay [6], in assay [7] and in assay [8] was inactive.

For the compound `Cc1[nH]c2ccccc2c1C1=CCN(CCCCCNC(=O)/C=C/c2ccc(Cl)c(Cl)c2)CC1`, the results for the growth inhibition in assay [1] and in assay [4] were 89% (active) and 97% (active), respectively. For the same compound, the inhibition in assay [2] was 28% (inactive); in assay [3], -1% (inactive). Further, the result in assay [5], in assay [6], in assay [7] and in assay [8] was inactive.

As to `S=C(Nc1ccccc1Cl)NC1CCC(CN2CCC(c3c[nH]c4ccccc34)CC2)CC1` (configuration not stated), the growth inhibition was 12% (inactive) in assay [1] and 90% (active) in assay [4]. Moreover, the inhibition is 31% (inactive) in assay [2] and 8% (inactive) in assay [3]. Moreover, the result in assay [5], in assay [6], in assay [7] and in assay [8] was inactive.

Take `O=C(NC1CCC(CN2CCC(c3c[nH]c4ccccc34)CC2)CC1)c1cc(-c2ccccc2Cl)oc1C(F)(F)F` (configuration not stated): the figures for the growth inhibition in assay [1] and in assay [4] were 7% (inactive) and 99% (active), respectively. Further, the inhibition is 24% (inactive) in assay [2] and 4% (inactive) in assay [3]. Besides, the outcome in assay [5], in assay [6], in assay [7] and in assay [8] was inactive.

For the compound `O=C(Nc1ccccc1C(F)(F)F)NC1CCC(CN2CCC(c3c[nH]c4ccccc34)CC2)CC1` (configuration not stated), the growth inhibition in assay [1] was 12% (inactive) and 42% (inactive); in assay [4], 86% (active) and 96% (active). The inhibition in assay [2] was 34% (inactive) and 46% (inactive); in assay [3], -3% (inactive). For the same compound, the outcome in assay [5], in assay [6], in assay [7] and in assay [8] was inactive.

In the case of `CN(C)CCCn1cc(C(=O)OC2C[C@H]3CC[C@@H](C2)N3C)c2cc(-c3ccccc3)ccc21` (some centres not stated), the results for the growth inhibition in assay [1] and in assay [4] were 96% (active) and 97% (active), respectively. Moreover, the inhibition in assay [2] is 97% (active); in assay [3], 0% (inactive). Further, the outcome in assay [5], in assay [6], in assay [7] and in assay [8] was inactive.

Turning to `NCc1ccc(-c2ccccc2CN(C(=O)Nc2ccccc2)C2CCN(Cc3ccccc3)CC2)cc1`, the results for the growth inhibition in assay [1] and in assay [4] were 35% (inactive) and 100% (active), respectively. Further, the inhibition in assay [2] is 36% (inactive); in assay [3], 3% (inactive). Further, the result in assay [5], in assay [6], in assay [7] and in assay [8] was inactive.

As to `O=C(C=Cc1ccccc1Br)NC1CCC(CN2CCC(c3c[nH]c4ccccc34)CC2)CC1` (configuration not stated), the growth inhibition is 32% (inactive) and 57% (active) in assay [1]; 101% (active) and 102% (active) in assay [4]. Also, the inhibition in assay [2] is 36% (inactive) and 43% (inactive); in assay [3], 4% (inactive). Besides, the result in assay [5], in assay [6], in assay [7] and in assay [8] was inactive.

Take `CC[C@H]1CN2CC[C@@H]1C[C@@H]2[C@@H](O)c1cc(-c2ccc(F)cc2)nc2ccc(OC)cc12`: the growth inhibition in assay [1] was 64% (active); in assay [4], 98% (active). For the same compound, the inhibition in assay [2] was 18% (inactive); in assay [3] it was -4% (inactive). Besides, the outcome in assay [5], in assay [6], in assay [7] and in assay [8] was inactive.

`CC[C@H]1CN2CC[C@@H]1C[C@H]2[C@H](O)c1cc(-c2ccc(Cl)c(Cl)c2)nc2ccc(O)cc12`: the results for the growth inhibition in assay [1] and in assay [4] were 99% (active) and 98% (active), respectively. Also, the inhibition in assay [2] was -8% (inactive); in assay [3], -1% (inactive). Besides, the result in assay [5], in assay [6], in assay [7] and in assay [8] was inactive.
